A short description of assay [1]: NCI Yeast Anticancer Drug Screen. Data for the rad50 strain (AID 155).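 Note: 0% = growth of vehicle-only cultures of the same strain.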 The following applies: S. cerevisiae rad50 strain growth inhibition; at 50.0 µM; active compounds read high. A digest of the protocol: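 DNA repair mutant yeast, compound exposure, growth read-out; inhibition is taken relative to vehicle.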
Assay [2] is described as follows: NCI Yeast Anticancer Drug Screen. Data for the mec2-1 strain (AID 157). The following applies: S. cerevisiae mec2-1 strain, at 50.0 µM, active compounds read high. The gist of the method: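 Readout is yeast growth inhibition, normalised to vehicle-treated controls, in the mec2-1 strain exposed to compound.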
Assay [3] can be described thus: NCI Yeast Anticancer Drug Screen. Data for the sgs1 mgt1 strain (AID 161).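 Note: 0% = growth of cultures given vehicle only.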 As to conditions: S. cerevisiae sgs1 mgt1 strain, at 50.0 µM, active compounds read high. A digest of the protocol: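 Yeast cells carrying a defined DNA-repair defect were exposed to test compounds. Growth inhibition was measured relative to vehicle-treated controls.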
Assay [4] in a line: NCI Yeast Anticancer Drug Screen. Data for the cln2 rad14 strain (AID 165).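 Note: 0% = growth equal to vehicle treated cultures.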 The following applies: S. cerevisiae cln2 rad14 strain, at 50.0 µM, active compounds read high. The gist of the method: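 Relative to vehicle controls, growth inhibition of compound-treated cln2 rad14 yeast was recorded.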
Assay [5] in a line: NCI Yeast Anticancer Drug Screen. Data for the bub3 strain (AID 167). The following applies: S. cerevisiae bub3 mutant strain, at 50.0 µM, active compounds read high. A digest of the protocol: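 In this screen, a yeast mutant lacking normal mitotic checkpoint function is challenged with compound. Relative growth versus vehicle gives the inhibition value.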
Assay [6] in a line: NCI Yeast Anticancer Drug Screen. Data for the mlh1 rad18 strain (AID 175). As to conditions: S. cerevisiae mlh1 rad18 strain growth inhibition; at 50.0 µM; active compounds read high. The gist of the method:
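Test agents were incubated with a yeast strain of defined genotype (DNA damage repair defect). Inhibition of growth was derived by comparison with vehicle-exposed cultures.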

This is part of a sample that, as a whole, favours compounds with a hit. Of some 79,000 tested, about 15% had one in any assay. Values without a mark were called inactive. Activity calls are given as the source filed them. Cut-off read from the data, not from the text of the source: active = growth inhibition above about 70%; inactive = the rest.

For the molecule `CCNc1ccc(-c2ccc(NCC)cc2)cc1`, the growth inhibition in assay [1] is 31.6%; in assay [2], -14%; in assay [3], 26%; in assay [4], 3.2%; in assay [5] it was -1.45%; in assay [6], 36.9%.

Take `O=C1OC(C(Cl)(Cl)Cl)Nc2ccccc21` (stereo unspecified): the growth inhibition in assay [1] was 13.8%; in assay [2], -19.8%; in assay [3], 9.35%; in assay [4], 15.6%; in assay [5] it was 19.4%; in assay [6], 12.9%.

For the molecule `CCC1(c2ccccc2)NC(=O)N(N)C1=O` (stereo unspecified), the growth inhibition in assay [1] is 0.4%; in assay [2], 28.5%; in assay [3] it was -8.8%; in assay [4], 9.05%; in assay [5] it was -0.75%; in assay [6], 1.85%.

In the case of `CC1=Cc2cc3[n-]c(cc4nc(cc5[n-]c(cc1n2)c(C)c5CCC(=O)O)C(CCC(=O)O)=C4C)cc3C.[Cu+2]`, the growth inhibition was 0.9% in assay [1]; -0.9% in assay [2]; 10.3% in assay [3]; -49.5% in assay [4]; 15.2% in assay [5]; -0.5% in assay [6].

With `CCN(CC)CCCC#CCN1CCOCC1`, the growth inhibition in assay [1] was -39.5%; in assay [2], -48.5%; in assay [3], -21.4%; in assay [4], -16.9%; in assay [5], -44.7%; in assay [6] it was -20.1%.

For `O=C(OCc1ccccc1)C1CCCN1C(=O)C(CSC(c1ccccc1)(c1ccccc1)c1ccccc1)NC(c1ccccc1)(c1ccccc1)c1ccccc1` (stereo unspecified), the growth inhibition was -5.5% in assay [1]; -1.35% in assay [2]; -0.8% in assay [3]; -11.3% in assay [4]; -7.55% in assay [5]; 24.6% in assay [6].

For the molecule `Cc1cc(C)c(NC(=O)Nc2cccc(F)c2)c(C)c1`, the growth inhibition in assay [1] was 20.8%; in assay [2], 11%; in assay [3], 13.2%; in assay [4], 19.2%; in assay [5], 23.4%; in assay [6], 13.3%.

Consider `CCN(CC)c1ccccc1S(=O)(=O)O`, for which the growth inhibition in assay [1] is -5.45%; in assay [2], -5.3%; in assay [3], 2.9%; in assay [4], -42.9%; in assay [5], -6.85%; in assay [6], -6.35%.

As to `CCN(CC)C(=O)c1ccc(O)c(OC)c1`, the growth inhibition in assay [1] was 17.7%; in assay [2] it was 17%; in assay [3] it was 7.3%; in assay [4], 7.65%; in assay [5], -7.3%; in assay [6], -4.3%.

Consider `N#CC(C#N)=C(N)/C(C#N)=C/c1ccc2ccccc2n1`, for which the growth inhibition is -0.25% in assay [1]; -11.2% in assay [2]; -5.75% in assay [3]; 12.8% in assay [4]; -5.45% in assay [5]; -12.2% in assay [6].

`CCC(=O)[C@H]1CC[C@H]2[C@@H]3CCC4=CC(=O)CC[C@]4(C)[C@H]3CC[C@]12C`: the growth inhibition in assay [1] is -7.6%; in assay [2], 26.9%; in assay [3], 32%; in assay [4], 6.5%; in assay [5] it was 37.5%; in assay [6], 2.45%.

For the molecule `CN1CNC(=S)NC1`, the growth inhibition in assay [1] was 10.2%; in assay [2] it was -7.85%; in assay [3] it was 11%; in assay [4] it was 17.6%; in assay [5] it was 20.9%; in assay [6], 15.2%.

For the molecule `CN(C)C(=O)Nc1cccc(OC(=O)NC2CC2)c1`, the growth inhibition in assay [1] is 4.4%; in assay [2], 16.9%; in assay [3], 26.9%; in assay [4], -8.35%; in assay [5] it was 19.8%; in assay [6], -4.1%.

Consider `O=CC(NC(=O)N(CCF)N=O)C(O)C(O)C(O)CO` (stereo unspecified), for which the growth inhibition in assay [1] was -15%; in assay [2], -4.05%; in assay [3], 2.5%; in assay [4], -15.6%; in assay [5] it was 1.3%; in assay [6], -44.4%.

In the case of `Brc1cccc2ccc3ccccc3c12`, the growth inhibition in assay [1] is 23.2%; in assay [2], 19%; in assay [3], 29.1%; in assay [4], 8.25%; in assay [5], 32%; in assay [6] it was 75.7% (active).

With `O=C(C(=O)c1cccc(C(=O)C(=O)c2ccccc2)c1)c1ccccc1`, the growth inhibition is 5.45% in assay [1]; -10.6% in assay [2]; -15.2% in assay [3]; 17.3% in assay [4]; -29% in assay [5]; 9.5% in assay [6].

With `Nc1ncnc(N)c1NC(=O)c1cccc(-c2ccccc2)c1`, the growth inhibition was 2.85% in assay [1]; 41.1% in assay [2]; 23.9% in assay [3]; 0.8% in assay [4]; 34.9% in assay [5]; -21.1% in assay [6].

With `C/C(Cc1ccccc1)=N\NS(=O)(=O)c1ccc(C)cc1`, the growth inhibition in assay [1] is 44.4%; in assay [2], -2.15%; in assay [3], 35.9%; in assay [4], 8.85%; in assay [5], 1.1%; in assay [6], 34.6%.

On to `O=C(NC1CCCCC1)Oc1ccc(-c2ccccc2)cc1Cl`, for which the growth inhibition in assay [1] is 98.7% (active); in assay [2] it was 99.3% (active); in assay [3], 98.3% (active); in assay [4], 98.2% (active); in assay [5], 99% (active); in assay [6] it was 99.1% (active).

As for `Cc1nc2ccccn2c1N=Nc1ccc(C(=O)NN)cc1`, the growth inhibition was 7.3% in assay [1]; -15.1% in assay [2]; 0.1% in assay [3]; 10.8% in assay [4]; -10.8% in assay [5]; -18.4% in assay [6].

Regarding `CCCCCCCCNC(=O)CBr`, the growth inhibition in assay [1] is 5.3%; in assay [2], 9.85%; in assay [3], 22.8%; in assay [4], -25.4%; in assay [5], 13.3%; in assay [6] it was 6.15%.

The record behind these values is PubChem BioAssay (NCI).
